The test system of experiment [1] is Epidermal growth factor receptor (Homo sapiens), P00533 [T790M]. The note with it: at 1 µM.
In experiment [2] the test system is Epidermal growth factor receptor (Homo sapiens), P00533 [L858R,T790M]. The settings on record: at 0.1 µM.
Experiment [3] shares this test system. The settings on record: at 1 µM.
Experiment [4] has as its target Ephrin type-A receptor 2 (Homo sapiens) (UniProt P29317). The note with it: at 0.1 µM.
The target is the same in experiment [5]. The note with it: at 1 µM.
The target of experiment [6] is T1, Ephrin type-A receptor 3 (Homo sapiens) (UniProt P29320).
T1 sequence (whole entry): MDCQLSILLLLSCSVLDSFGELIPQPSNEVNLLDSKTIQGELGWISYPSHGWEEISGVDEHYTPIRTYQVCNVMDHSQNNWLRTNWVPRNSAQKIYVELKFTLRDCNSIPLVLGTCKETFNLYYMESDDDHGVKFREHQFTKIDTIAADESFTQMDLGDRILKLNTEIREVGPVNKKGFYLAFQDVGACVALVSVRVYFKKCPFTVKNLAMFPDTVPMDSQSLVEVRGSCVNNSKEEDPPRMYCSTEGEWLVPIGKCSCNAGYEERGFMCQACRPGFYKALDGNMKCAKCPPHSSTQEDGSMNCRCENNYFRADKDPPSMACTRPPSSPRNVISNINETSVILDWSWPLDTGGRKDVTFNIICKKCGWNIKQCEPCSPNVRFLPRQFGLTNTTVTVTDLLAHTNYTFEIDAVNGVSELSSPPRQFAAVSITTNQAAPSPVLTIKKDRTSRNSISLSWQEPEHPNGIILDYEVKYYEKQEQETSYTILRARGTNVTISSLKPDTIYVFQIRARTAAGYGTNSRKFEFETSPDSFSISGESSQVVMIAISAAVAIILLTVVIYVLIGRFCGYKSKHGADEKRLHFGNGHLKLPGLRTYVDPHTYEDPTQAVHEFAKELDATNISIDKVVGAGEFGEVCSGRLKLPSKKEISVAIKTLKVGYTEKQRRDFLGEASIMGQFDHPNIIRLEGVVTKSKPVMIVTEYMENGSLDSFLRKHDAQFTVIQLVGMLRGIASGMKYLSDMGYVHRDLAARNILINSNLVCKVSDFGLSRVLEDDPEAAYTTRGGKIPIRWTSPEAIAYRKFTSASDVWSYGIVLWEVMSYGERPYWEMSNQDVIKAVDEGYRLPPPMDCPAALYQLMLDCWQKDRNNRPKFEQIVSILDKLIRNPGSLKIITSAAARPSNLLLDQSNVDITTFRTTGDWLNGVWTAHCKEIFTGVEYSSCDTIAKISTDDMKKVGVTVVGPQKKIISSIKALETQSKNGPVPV
The settings on record: at 0.1 µM.

Experiment [7] deals with T1, Ephrin type-A receptor 3 (Homo sapiens). The note with it: at 1 µM.
In experiment [8] the target is Ephrin type-A receptor 4 (Homo sapiens) (UniProt P54764). The settings on record: at 0.1 µM.
Experiment [9] shares this target. The note with it: at 1 µM.
Experiment [10] has as its target T2, Ephrin type-B receptor 2 (Homo sapiens) (UniProt P29323).
T2 sequence (whole entry): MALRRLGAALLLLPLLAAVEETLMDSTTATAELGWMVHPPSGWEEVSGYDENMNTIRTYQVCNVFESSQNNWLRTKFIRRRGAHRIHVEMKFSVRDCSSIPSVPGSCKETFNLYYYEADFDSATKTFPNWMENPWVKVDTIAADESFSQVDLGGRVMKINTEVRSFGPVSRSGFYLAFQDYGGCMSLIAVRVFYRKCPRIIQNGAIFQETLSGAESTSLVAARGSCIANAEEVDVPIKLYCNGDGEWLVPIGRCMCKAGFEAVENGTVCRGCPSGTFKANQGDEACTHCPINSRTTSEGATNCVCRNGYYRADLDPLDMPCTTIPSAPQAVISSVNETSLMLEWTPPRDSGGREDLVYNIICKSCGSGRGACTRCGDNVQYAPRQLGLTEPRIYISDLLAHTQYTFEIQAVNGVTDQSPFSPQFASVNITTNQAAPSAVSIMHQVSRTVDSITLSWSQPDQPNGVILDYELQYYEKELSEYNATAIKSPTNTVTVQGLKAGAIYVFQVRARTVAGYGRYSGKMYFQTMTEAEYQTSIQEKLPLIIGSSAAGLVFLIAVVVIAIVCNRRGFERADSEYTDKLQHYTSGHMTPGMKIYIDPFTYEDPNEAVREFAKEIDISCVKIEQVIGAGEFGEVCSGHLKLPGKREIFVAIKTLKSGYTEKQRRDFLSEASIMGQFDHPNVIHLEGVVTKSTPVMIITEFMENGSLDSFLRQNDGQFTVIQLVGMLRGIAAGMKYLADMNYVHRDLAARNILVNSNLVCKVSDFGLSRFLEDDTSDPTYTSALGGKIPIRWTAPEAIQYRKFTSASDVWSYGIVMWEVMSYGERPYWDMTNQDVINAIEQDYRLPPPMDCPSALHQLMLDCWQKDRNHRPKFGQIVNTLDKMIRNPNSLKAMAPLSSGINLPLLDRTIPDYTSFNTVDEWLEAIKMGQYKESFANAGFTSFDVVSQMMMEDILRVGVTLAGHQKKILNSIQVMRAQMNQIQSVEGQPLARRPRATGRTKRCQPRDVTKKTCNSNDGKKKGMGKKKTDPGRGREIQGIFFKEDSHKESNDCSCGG
The note with it: at 0.1 µM.

Experiment [11] addresses T2, Ephrin type-B receptor 2 (Homo sapiens). The settings on record: at 1 µM.
For experiment [12], the target named is T3, Ephrin type-B receptor 3 (Homo sapiens) (UniProt P54753).
T3 sequence (whole entry): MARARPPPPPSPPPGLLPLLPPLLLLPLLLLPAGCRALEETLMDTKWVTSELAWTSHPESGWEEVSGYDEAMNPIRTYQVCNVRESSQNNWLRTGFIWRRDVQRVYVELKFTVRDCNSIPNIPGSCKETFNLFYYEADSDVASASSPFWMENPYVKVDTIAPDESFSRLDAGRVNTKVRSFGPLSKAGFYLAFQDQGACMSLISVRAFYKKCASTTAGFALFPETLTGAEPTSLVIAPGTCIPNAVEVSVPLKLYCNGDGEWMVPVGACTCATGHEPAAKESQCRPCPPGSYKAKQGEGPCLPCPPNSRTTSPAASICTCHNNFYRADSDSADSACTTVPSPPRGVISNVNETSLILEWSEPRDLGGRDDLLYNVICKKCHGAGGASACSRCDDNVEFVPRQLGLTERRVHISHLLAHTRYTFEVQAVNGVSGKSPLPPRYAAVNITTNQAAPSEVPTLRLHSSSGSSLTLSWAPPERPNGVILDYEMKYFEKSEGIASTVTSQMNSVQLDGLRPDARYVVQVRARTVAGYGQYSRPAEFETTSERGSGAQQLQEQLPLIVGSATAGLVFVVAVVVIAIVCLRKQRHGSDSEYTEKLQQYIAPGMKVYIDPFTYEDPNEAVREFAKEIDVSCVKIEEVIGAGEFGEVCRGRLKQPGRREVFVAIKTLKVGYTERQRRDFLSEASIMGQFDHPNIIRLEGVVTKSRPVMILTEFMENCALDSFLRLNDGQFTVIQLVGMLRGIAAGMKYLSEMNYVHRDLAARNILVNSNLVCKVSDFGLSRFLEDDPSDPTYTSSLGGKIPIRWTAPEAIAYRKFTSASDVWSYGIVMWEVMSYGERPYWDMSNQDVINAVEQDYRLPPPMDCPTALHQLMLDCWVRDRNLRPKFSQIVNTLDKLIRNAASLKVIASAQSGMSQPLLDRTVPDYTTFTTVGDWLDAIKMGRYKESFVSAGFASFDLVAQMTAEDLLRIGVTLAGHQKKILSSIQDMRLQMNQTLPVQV
The note with it: at 0.1 µM.

Experiment [13] addresses T3, Ephrin type-B receptor 3 (Homo sapiens). The settings on record: at 1 µM.
For experiment [14], the target named is T4, Ephrin type-B receptor 4 (Homo sapiens) (UniProt P54760).
T4 sequence (whole entry): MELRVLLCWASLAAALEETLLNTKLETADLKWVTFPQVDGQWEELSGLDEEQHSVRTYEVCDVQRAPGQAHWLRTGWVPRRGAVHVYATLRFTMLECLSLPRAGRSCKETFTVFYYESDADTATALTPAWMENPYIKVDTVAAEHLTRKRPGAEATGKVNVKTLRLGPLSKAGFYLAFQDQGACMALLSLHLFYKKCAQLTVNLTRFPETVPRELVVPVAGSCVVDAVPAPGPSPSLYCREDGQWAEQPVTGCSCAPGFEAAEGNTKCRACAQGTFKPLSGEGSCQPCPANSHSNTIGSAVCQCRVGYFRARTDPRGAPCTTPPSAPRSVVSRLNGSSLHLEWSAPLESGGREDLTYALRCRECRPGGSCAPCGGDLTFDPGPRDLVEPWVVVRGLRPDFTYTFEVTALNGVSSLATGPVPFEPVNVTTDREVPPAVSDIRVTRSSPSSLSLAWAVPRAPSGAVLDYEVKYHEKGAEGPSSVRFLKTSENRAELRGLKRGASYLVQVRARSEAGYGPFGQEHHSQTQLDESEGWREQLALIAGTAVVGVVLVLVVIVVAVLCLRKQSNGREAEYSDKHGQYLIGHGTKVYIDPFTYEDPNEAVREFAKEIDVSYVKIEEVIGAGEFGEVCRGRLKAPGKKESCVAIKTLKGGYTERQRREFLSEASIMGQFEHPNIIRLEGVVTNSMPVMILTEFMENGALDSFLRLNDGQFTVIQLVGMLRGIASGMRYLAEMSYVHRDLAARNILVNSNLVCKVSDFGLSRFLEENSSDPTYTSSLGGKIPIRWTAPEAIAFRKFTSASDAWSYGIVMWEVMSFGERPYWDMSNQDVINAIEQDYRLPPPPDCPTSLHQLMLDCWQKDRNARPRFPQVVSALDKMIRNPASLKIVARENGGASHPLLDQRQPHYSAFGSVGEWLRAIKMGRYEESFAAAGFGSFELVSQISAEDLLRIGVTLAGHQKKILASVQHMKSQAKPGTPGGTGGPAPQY
The settings on record: at 0.1 µM.

Experiment [15] addresses T4, Ephrin type-B receptor 4 (Homo sapiens). The settings on record: at 1 µM.
The target in experiment [16] is Receptor tyrosine-protein kinase erbB-2 (Homo sapiens) (UniProt P04626). The settings on record: at 0.1 µM.
Sequence of Receptor tyrosine-protein kinase erbB-2 (Homo sapiens) (P04626 whole entry): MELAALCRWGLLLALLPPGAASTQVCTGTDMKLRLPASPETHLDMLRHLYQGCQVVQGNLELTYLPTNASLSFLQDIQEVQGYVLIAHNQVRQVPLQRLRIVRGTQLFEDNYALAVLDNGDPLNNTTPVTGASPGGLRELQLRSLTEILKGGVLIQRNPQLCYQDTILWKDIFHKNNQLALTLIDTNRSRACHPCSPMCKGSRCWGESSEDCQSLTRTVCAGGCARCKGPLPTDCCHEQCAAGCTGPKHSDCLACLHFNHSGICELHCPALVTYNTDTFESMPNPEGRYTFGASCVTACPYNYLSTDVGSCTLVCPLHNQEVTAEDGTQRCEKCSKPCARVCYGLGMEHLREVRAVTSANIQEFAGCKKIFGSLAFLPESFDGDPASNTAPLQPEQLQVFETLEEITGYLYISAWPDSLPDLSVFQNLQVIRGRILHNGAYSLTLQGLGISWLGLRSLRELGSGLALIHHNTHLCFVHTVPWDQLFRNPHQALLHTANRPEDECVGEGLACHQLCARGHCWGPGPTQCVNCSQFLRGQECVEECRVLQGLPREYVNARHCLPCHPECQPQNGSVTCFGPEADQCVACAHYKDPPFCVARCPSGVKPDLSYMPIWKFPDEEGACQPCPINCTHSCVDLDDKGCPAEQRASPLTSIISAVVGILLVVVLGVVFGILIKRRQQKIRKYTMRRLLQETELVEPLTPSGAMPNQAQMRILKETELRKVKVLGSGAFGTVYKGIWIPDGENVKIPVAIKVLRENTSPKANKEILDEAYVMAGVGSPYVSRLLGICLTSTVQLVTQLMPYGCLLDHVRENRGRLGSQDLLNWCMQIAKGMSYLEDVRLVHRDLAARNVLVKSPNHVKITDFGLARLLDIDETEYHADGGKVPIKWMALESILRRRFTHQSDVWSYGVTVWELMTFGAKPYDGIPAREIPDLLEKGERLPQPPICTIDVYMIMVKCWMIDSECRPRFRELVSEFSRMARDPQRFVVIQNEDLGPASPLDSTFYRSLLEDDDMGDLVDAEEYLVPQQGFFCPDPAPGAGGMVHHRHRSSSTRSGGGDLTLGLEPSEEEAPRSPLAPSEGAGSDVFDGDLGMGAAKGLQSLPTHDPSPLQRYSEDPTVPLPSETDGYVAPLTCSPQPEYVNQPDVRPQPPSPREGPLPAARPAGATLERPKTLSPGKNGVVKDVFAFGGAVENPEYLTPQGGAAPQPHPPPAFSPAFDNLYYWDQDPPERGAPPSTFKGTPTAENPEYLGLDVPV
For experiment [17] the target is unchanged. The settings on record: at 1 µM.
The target of experiment [18] is Receptor tyrosine-protein kinase erbB-4 (Homo sapiens) (UniProt Q15303). The settings on record: at 0.1 µM.
Experiment [19] has the same target. The note with it: at 1 µM.
The target in experiment [20] is Tyrosine-protein kinase Fer (Homo sapiens) (UniProt P16591). The note with it: at 0.1 µM.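 Further: reported figures are averaged percent inhibition of FER.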
Sequence of Tyrosine-protein kinase Fer (Homo sapiens) (P16591 whole entry, looked up): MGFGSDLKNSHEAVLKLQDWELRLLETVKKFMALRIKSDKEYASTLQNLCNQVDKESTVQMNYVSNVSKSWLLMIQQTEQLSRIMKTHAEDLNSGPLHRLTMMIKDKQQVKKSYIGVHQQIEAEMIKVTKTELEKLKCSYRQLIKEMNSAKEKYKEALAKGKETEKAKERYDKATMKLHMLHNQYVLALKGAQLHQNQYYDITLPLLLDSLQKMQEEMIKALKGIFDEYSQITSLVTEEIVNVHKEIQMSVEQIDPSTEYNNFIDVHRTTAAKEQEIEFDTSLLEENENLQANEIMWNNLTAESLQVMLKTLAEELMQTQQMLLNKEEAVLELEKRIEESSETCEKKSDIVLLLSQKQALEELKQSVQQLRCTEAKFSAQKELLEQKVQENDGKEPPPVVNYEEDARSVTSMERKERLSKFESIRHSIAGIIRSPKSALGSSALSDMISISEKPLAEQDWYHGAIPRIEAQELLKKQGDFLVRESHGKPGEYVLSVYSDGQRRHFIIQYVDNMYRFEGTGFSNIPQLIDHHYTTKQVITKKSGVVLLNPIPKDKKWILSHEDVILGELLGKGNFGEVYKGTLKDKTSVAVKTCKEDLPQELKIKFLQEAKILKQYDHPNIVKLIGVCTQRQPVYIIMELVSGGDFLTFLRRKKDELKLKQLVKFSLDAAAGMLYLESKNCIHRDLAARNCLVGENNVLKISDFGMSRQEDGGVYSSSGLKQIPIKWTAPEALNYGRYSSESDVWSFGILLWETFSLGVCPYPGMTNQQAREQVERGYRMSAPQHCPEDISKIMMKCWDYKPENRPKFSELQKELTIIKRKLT

Structures are written as SMILES.

The results in this text go back to ChEMBL document CHEMBL1961873, “Compounds: GSK PKIS; Assays: Nanosyn kinase panel” (2012).

Sequence of Epidermal growth factor receptor (Homo sapiens), P00533 [L858R,T790M] (P00533 whole entry T790M/L858R, looked up): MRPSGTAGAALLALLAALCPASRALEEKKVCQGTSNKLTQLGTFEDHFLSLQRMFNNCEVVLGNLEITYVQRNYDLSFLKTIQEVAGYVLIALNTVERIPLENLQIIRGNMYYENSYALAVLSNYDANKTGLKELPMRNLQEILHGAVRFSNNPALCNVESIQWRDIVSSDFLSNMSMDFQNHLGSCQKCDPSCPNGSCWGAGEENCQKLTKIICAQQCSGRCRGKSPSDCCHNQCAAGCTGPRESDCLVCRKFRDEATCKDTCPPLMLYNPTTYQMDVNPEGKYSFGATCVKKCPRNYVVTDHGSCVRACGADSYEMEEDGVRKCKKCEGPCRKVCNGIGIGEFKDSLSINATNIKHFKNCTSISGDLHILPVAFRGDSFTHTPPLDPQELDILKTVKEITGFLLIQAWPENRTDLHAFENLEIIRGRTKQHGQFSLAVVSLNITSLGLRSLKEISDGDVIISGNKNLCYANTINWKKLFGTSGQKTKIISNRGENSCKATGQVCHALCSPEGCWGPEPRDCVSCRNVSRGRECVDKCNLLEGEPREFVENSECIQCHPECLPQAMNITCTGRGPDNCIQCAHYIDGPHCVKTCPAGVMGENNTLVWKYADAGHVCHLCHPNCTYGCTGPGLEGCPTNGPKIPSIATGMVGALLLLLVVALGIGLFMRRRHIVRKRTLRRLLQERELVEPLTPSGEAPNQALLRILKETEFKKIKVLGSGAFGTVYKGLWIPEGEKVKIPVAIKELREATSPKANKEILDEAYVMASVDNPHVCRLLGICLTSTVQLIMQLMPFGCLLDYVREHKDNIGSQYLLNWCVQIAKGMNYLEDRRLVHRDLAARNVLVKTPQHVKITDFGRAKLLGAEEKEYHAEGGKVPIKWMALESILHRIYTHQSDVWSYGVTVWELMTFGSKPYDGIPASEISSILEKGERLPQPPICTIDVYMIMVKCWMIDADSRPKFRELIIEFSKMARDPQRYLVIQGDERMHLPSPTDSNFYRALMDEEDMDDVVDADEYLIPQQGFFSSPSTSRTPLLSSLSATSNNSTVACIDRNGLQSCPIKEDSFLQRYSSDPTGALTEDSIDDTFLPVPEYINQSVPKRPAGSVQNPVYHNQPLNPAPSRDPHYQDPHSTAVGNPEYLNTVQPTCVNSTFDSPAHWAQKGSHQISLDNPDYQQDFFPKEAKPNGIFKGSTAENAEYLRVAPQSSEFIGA
Sequence of Ephrin type-A receptor 2 (Homo sapiens) (P29317 whole entry): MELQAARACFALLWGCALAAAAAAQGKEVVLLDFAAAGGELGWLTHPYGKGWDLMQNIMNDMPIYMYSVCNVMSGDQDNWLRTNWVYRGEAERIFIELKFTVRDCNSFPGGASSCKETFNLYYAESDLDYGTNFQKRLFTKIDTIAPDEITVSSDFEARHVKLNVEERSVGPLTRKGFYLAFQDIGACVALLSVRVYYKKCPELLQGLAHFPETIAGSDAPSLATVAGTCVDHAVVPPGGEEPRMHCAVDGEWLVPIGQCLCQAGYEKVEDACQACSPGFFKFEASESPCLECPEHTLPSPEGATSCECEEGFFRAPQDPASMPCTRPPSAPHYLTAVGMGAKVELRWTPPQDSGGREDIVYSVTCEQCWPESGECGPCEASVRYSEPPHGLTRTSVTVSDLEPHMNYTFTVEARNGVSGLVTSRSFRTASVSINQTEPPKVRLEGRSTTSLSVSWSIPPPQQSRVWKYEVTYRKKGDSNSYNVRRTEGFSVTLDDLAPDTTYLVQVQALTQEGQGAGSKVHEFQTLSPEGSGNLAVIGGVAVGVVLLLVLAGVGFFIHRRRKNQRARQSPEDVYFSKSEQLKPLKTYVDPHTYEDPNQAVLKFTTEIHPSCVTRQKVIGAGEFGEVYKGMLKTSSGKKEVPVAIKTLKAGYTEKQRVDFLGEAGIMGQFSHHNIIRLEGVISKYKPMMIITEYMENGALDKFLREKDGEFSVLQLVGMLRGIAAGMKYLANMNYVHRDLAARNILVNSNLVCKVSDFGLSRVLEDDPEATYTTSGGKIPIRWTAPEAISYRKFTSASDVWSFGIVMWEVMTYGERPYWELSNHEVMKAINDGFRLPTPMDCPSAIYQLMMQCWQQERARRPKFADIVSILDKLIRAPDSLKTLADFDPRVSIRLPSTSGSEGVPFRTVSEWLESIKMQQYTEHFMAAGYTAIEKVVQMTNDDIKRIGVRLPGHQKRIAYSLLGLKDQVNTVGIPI

Regarding `Fc1ccc(-c2c(-c3ccncc3)nc3n2CCS3)cc1`, the inhibition (in general, the change of the read-out against control, counted positive when it falls) in experiment [1] is 1.49%; in experiment [2] it was 2.41%; in experiment [3], 2.54%; in experiment [4], -5.85%; in experiment [5], -4.53%; in experiment [6] it was -0.6%. For the same compound, the inhibition in experiment [7] amounted to 0.35%; in experiment [8] it was 6.26%; in [9] it was 8.11%; in [10] it was 1.66%; in [11], 6.7%; in experiment [12], 1.23%. The inhibition was 1.23% in experiment [13]; -4.56% in [14]; -2.17% in experiment [15]; 1.03% in experiment [16]; 0.17% in [17]; 2.91% in experiment [18]. Further, the inhibition in experiment [19] was 4.97%; in [20], 0.77%.
For `O=C(Nc1n[nH]c2cc(-c3ccccc3)ccc12)C1CC1`, the inhibition in experiment [1] is 4.64%; in experiment [2], 2.81%; in experiment [3] it was 3.37%; in experiment [4], 1.75%; in experiment [5], 3.8%; in [6] it was 5.17%. Also, the inhibition in [7] was 6.3%; in [8], 6.13%; in experiment [9], 18.9%; in experiment [10], 6.68%; in experiment [11], 17.1%; in experiment [12], 2.9%. In addition, the inhibition worked out at 2.89% in [13]; 2.92% in experiment [14]; 4.63% in experiment [15]; 4.46% in experiment [16]; 1.33% in experiment [17]; 13.8% in experiment [18]. For the same compound, the inhibition in experiment [19] stood at 15.8%; in [20] it was 6.13%.
Turning to `O=C(Nc1ccc(Oc2ccc3[nH]c(NC(=O)c4ccccc4)nc3c2)cc1)Nc1cc(C(F)(F)F)ccc1F`, the inhibition in experiment [1] came out at 5.49%; in experiment [2], 1.07%; in [3], 2.34%; in experiment [4] it was 2.75%; in experiment [5], 26%; in experiment [6], 4.22%. In addition, the inhibition amounted to 8.94% in experiment [7]; 13.4% in experiment [8]; 64.2% in [9]; 13.7% in experiment [10]; 61.8% in [11]; 5.05% in [12]. For the same compound, the inhibition in experiment [13] came out at 8.33%; in experiment [14], 3.63%; in experiment [15], 27.5%; in experiment [16] it was 2.77%; in experiment [17], 4.41%; in experiment [18], 6.9%. Further, the inhibition in [19] amounted to 9.12%; in experiment [20], 1.59%.
Consider `FC(F)(F)c1cccc(Nc2nccc(-c3cnn4nc(-c5ccccc5)ccc34)n2)c1`, for which the inhibition was -0.22% in [1]; 0.52% in [2]; -0.49% in experiment [3]; 2% in experiment [4]; 0.59% in experiment [5]; 2.67% in experiment [6]. Further, the inhibition in experiment [7] is 3.91%; in experiment [8] it was 5.08%; in [9] it was -4.97%; in experiment [10], 4.58%; in experiment [11], 6.85%; in experiment [12] it was 5.37%. The inhibition in experiment [13] was 2.32%; in [14] it was -0.91%; in [15], 0.74%; in experiment [16], 2.98%; in experiment [17], 2.21%; in experiment [18], 7%. For the same compound, the results for the inhibition in [19] and in [20] were 8.48% and -2.66%, respectively.
